Measurements taken from PubChem BioAssay (Tox21).
Several values for one entry are separate records, joined by “and”; a condition that tells them apart may be missing. Identical values can stand only once. Inconclusive results are not listed. Entries that show only a call come without a potency. Some compounds were tested as several samples or in several runs, with calls that do not always agree. Activity calls are given as the source filed them. Unless noted, calls come from the whole dose curve; as a rule, active = well fitted curve in the direction sought with a large enough effect in the repeat runs; inconclusive = weak or mixed curves; inactive = no such curve, though single readings can be large; an effect the other way counts as inactive or inconclusive.

What was measured:
[1] = Human pregnane X receptor (PXR) small molecule agonists, qHTS cell viability counter screen (AID 1346977); note: nearly all actives have a fitted effect of over 50% in size; note: potency is the fitted concentration of half-maximal effect
Outline: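 HepG2 cells stably carrying the PXR-Luc reporter are cultured with 5% charcoal-stripped FBS and treated with compounds for 24hr. CellTiter-Fluor is added at 23hr and fluorescence is read after 1hr.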

[2] = Caspase-3/7 induction in HepG2 cells by small molecules, qHTS assay (AID 1346978); note: nearly all actives have a fitted effect of over 15% in size
Outline: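 Wild-type HepG2 cells (2,000/well) were settled 5 h at 37 C, 5% CO2, then exposed to compounds in DMSO for 17 h. Caspase-3/7 activity was read by luminescence 30 min after adding Caspase-Glo 3/7 reagent at room temperature.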

[3] = Caspase-3/7 induction in CHO-K1 cells by small molecules, qHTS cell viability counter screen (AID 1346979); note: nearly all actives have a fitted effect of over 35% in size; note: potency is the fitted concentration of half-maximal effect
Outline: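 Seeding: 1,500 CHO-K1 cells/well. Rest: 5hr, 37C. Treatment: compounds in DMSO, 16hr. Read: CellTiter-Fluor, 1hr, fluorescence.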

[4] = Caspase-3/7 induction in CHO-K1 cells by small molecules, qHTS assay (AID 1346980); note: nearly all actives have a fitted effect of over 15% in size
Outline: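 Wild-type cells were seeded at 1,500 per well and settled 5 hr at 37 C, 5% CO2, then exposed to DMSO-dissolved compounds for 17 hr. Caspase-Glo 3/7 reagent was added, and luminescence was read after 30min at room temperature.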

[5] = Caspase-3/7 induction in HepG2 cells by small molecules, qHTS cell viability counter screen (AID 1346981); note: nearly all actives have a fitted effect of over 30% in size; note: potency is the fitted concentration of half-maximal effect
Outline: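 Fluorescence read-out of live-cell protease activity (CellTiter-Fluor) after 1 hr with reagent. This was measured in the same wells as the caspase-3/7 luminescence, on HepG2 cells exposed to DMSO-dissolved compounds for 16 hr at 37 C.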

[6] = target: Nuclear receptor subfamily 1 group I member 2 (Homo sapiens) (UniProt O75469); experiment: Human pregnane X receptor (PXR) small molecule agonists, qHTS assay (AID 1346982); note: nearly all actives have a fitted effect of over 35% in size; note: potency is the fitted concentration of half-maximal effect
Sequence of Nuclear receptor subfamily 1 group I member 2 (Homo sapiens) (O75469 whole entry, looked up): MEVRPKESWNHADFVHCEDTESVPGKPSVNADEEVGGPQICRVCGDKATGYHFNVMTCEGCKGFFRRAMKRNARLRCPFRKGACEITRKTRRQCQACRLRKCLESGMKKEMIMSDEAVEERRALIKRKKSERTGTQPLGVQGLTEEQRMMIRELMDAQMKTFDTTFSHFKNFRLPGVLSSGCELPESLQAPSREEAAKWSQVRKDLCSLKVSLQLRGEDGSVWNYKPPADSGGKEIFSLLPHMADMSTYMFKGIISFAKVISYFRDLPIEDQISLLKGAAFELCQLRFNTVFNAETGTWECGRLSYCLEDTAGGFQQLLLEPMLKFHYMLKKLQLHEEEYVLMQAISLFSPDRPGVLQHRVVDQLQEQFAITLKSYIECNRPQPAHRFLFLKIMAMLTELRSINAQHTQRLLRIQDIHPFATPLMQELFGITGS
Outline: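 HepG2 PXR-Luc reporter line, 5% charcoal-stripped FBS; 5 hr pre-incubation, compound (DMSO) 24 hr at 37 C/5% CO2; ONE-Glo 30 min RT; luminescence read-out.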

[7] = target: Acetylcholinesterase (Homo sapiens) (UniProt P22303); experiment: Acetylcholinesterase (AChE) small molecule antagonists: colormetric cell-based qHTS assay (AID 1347395; calls by dose curve; note: nearly all actives have a fitted effect of over 30% in size)
Sequence of Acetylcholinesterase (Homo sapiens) (P22303 whole entry, looked up): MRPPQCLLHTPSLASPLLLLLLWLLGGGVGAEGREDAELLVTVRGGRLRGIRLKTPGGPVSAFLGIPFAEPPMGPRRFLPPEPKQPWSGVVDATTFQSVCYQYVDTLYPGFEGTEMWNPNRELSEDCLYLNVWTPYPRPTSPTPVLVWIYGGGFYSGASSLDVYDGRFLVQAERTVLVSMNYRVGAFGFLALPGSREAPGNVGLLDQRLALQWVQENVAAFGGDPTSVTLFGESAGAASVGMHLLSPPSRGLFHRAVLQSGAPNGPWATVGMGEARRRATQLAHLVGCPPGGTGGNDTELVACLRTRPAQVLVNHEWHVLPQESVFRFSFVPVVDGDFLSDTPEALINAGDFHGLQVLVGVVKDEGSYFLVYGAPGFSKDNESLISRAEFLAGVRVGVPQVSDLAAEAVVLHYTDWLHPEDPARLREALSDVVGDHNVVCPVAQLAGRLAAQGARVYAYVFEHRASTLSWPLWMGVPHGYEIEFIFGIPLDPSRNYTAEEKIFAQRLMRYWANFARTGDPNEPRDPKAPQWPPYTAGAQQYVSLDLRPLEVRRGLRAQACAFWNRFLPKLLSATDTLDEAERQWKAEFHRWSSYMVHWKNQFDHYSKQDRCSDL
Outline: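 Quantitative HTS in attached SH-SY5Y cells: 30 min compound exposure, then 90 min with acetylthiocholine and DTNB at 37 C; colour from thiocholine reports AChE activity.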

[8] = target: Acetylcholinesterase (Homo sapiens) (UniProt P22303); experiment: Acetylcholinesterase (AChE) small molecule antagonists: enzyme-based qHTS assay (AID 1347397; calls by dose curve; note: nearly all actives have a fitted effect of over 55% in size); settings: Potency: AChE enzyme activity inhibition; outcome: AChE enzyme activity inhibition
Outline: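 Compound or DMSO vehicle was pin-transferred onto recombinant human AChE (50 mU/mL as dispensed) and left 30 min at room temperature. Acetylthiocholine with DTNB then started the reaction, read colorimetrically 10 min later.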

[9] = target: Acetylcholinesterase (Homo sapiens) (UniProt P22303); experiment: Acetylcholinesterase (AChE) small molecule antagonists: fluorescence cell-based qHTS assay (AID 1347398; calls by dose curve; note: nearly all actives have a fitted effect of over 50% in size); settings: Potency: AChE activity; outcome: AChE activity
Outline: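 Using neuroblastoma SH-SY5Y cells as the enzyme source, test chemicals are preincubated 30 min at 37 C; AChE-driven acetylthiocholine cleavage is then quantified by thiocholine-dependent Thiolite Green fluorescence after 40 min at room temperature.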

[10] = target: Acetylcholinesterase (Homo sapiens) (UniProt P22303); experiment: Acetylcholinesterase (AChE) small molecule antagonists: enzyme-based qHTS assay with human liver microsomes (AID 1347399; calls by dose curve; note: nearly all actives have a fitted effect of over 60% in size); settings: Potency: qHTS inhibition; outcome: qHTS inhibition
Outline: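 Recombinant human AChE (50 mU/mL in the enzyme mix) and human liver microsomes (0.25 mg/mL final) were preincubated with compound and NADPH (0.25 mg/mL final) for 30 min at 37 C. Acetylthiocholine/DTNB was then added; thiocholine was read colorimetrically after 10 min at room temperature.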

[11] = target: Cytochrome P450 2D6 (Homo sapiens) (UniProt P10635); experiment: Cytochrome P450 Family 2 Subfamily D Member 6 (CYP2D6) small molecule antagonists: luciferase reporter qHTS assay (AID 1671196); note: nearly all actives have a fitted effect of over 50% in size; note: potency is the fitted concentration of half-maximal effect
Sequence of Cytochrome P450 2D6 (Homo sapiens) (P10635 whole entry, looked up): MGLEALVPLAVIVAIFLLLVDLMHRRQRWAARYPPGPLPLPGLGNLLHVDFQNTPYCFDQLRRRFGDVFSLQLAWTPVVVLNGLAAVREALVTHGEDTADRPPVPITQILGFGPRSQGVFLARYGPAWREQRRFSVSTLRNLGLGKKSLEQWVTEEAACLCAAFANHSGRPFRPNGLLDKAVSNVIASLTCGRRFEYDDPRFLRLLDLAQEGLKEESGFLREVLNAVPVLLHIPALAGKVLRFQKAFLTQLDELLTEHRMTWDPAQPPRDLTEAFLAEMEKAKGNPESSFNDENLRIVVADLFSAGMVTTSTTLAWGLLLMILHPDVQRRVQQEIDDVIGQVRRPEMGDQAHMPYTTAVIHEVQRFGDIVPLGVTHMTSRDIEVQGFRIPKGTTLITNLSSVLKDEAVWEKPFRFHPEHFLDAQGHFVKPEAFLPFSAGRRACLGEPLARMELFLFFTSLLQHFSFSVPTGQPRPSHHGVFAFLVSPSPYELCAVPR
Outline: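 Luminogenic proluciferin substrate, CYP2D6 enzyme; 10 min RT preincubation with compound, NADPH regeneration system added, 1 h RT. Stop/detection reagent, 20 min RT, luminescence read (RLU). Signal proportional to CYP activity.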

[12] = target: Cytochrome P450 2C19 (Homo sapiens) (UniProt P33261); experiment: Cytochrome P450 Family 2 Subfamily C Member 19 (CYP2C19) small molecule antagonists: luciferase reporter qHTS assay (AID 1671197); note: nearly all actives have a fitted effect of over 65% in size; note: potency is the fitted concentration of half-maximal effect
Sequence of Cytochrome P450 2C19 (Homo sapiens) (P33261 whole entry, looked up): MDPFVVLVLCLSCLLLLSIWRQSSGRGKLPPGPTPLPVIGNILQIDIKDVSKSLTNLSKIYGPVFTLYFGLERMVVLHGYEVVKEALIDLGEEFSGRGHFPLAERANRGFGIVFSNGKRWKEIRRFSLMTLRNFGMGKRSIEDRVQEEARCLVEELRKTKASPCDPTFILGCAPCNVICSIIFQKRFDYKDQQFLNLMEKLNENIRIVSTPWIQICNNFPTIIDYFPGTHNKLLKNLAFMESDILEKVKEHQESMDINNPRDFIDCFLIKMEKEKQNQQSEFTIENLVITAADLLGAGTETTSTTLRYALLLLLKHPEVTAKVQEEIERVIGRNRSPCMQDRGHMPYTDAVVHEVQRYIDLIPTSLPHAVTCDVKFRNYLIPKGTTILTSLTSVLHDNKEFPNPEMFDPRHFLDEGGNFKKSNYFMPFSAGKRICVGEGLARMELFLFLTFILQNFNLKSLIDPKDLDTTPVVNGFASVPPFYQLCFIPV
Outline: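 CYP2C19 P450-Glo, 1536-well qHTS. Cpd + enzyme/proluciferin substrate 10 min RT; + NADPH regen, 37C 1 h; stop with luciferin detection reagent, 20 min RT, luminescence (RLU). Pos ctrl ketoconazole.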

[13] = target: Cytochrome P450 2C9 (Homo sapiens) (UniProt P11712); experiment: Cytochrome P450 Family 2 Subfamily C Member 9 (CYP2C9) small molecule antagonists: luciferase reporter qHTS assay (AID 1671198); note: nearly all actives have a fitted effect of over 50% in size; note: potency is the fitted concentration of half-maximal effect
Sequence of Cytochrome P450 2C9 (Homo sapiens) (P11712 whole entry, looked up): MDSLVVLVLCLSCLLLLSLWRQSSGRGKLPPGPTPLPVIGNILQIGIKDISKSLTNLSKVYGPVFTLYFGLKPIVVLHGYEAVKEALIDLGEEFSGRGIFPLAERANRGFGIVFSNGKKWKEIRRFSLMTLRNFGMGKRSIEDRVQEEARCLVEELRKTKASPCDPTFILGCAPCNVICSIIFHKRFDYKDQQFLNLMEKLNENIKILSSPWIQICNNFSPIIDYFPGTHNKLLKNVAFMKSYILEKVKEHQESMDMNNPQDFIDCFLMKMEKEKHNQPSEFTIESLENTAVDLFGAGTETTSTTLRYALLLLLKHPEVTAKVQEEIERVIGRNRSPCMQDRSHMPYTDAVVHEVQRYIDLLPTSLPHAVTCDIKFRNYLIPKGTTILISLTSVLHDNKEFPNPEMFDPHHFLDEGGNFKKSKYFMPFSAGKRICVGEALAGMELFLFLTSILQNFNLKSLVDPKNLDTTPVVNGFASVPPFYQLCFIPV
Outline: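 CYP2C9 activity was measured with a P450-Glo proluciferin substrate. Enzyme–substrate mix was held with compound for 10 min at room temperature, then NADPH regeneration solution was added for 1 h at 37C. Luciferin product was read as luminescence.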

[14] = target: Cytochrome P450 1A2 (Homo sapiens) (UniProt P05177); experiment: Cytochrome P450 Family 1 Subfamily A Member 2 (CYP1A2) small molecule antagonists: luciferase reporter qHTS assay (AID 1671199); note: nearly all actives have a fitted effect of over 50% in size; note: potency is the fitted concentration of half-maximal effect
Sequence of Cytochrome P450 1A2 (Homo sapiens) (P05177 whole entry, looked up): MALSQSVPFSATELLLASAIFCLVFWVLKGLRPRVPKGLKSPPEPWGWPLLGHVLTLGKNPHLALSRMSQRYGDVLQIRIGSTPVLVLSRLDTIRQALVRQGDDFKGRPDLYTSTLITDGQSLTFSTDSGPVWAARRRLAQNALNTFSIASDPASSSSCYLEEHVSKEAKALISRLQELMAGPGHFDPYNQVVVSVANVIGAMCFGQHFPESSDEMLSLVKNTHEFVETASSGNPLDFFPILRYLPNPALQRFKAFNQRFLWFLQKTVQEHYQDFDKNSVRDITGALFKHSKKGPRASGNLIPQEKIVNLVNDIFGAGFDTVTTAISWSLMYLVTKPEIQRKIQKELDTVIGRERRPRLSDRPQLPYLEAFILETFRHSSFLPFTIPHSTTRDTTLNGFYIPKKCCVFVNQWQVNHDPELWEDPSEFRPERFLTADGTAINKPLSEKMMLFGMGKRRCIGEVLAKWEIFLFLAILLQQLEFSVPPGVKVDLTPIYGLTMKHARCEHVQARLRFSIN
Outline: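 Luminescence readout (relative luminescence units) after luciferin detection reagent, 20 min RT. Preceded by 1 h room-temperature CYP1A2 reaction with NADPH regeneration solution following 10 min compound preincubation with enzyme and proluciferin substrate. Furafylline positive control.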

[15] = target: Voltage-gated inwardly rectifying potassium channel KCNH2 (Homo sapiens) (UniProt Q12809); experiment: Human Ether-a-go-go-Related Gene (hERG) channel small molecule antagonists: fluorescence cell-based qHTS assay (AID 1671200)
Sequence of Voltage-gated inwardly rectifying potassium channel KCNH2 (Homo sapiens) (Q12809 whole entry, looked up): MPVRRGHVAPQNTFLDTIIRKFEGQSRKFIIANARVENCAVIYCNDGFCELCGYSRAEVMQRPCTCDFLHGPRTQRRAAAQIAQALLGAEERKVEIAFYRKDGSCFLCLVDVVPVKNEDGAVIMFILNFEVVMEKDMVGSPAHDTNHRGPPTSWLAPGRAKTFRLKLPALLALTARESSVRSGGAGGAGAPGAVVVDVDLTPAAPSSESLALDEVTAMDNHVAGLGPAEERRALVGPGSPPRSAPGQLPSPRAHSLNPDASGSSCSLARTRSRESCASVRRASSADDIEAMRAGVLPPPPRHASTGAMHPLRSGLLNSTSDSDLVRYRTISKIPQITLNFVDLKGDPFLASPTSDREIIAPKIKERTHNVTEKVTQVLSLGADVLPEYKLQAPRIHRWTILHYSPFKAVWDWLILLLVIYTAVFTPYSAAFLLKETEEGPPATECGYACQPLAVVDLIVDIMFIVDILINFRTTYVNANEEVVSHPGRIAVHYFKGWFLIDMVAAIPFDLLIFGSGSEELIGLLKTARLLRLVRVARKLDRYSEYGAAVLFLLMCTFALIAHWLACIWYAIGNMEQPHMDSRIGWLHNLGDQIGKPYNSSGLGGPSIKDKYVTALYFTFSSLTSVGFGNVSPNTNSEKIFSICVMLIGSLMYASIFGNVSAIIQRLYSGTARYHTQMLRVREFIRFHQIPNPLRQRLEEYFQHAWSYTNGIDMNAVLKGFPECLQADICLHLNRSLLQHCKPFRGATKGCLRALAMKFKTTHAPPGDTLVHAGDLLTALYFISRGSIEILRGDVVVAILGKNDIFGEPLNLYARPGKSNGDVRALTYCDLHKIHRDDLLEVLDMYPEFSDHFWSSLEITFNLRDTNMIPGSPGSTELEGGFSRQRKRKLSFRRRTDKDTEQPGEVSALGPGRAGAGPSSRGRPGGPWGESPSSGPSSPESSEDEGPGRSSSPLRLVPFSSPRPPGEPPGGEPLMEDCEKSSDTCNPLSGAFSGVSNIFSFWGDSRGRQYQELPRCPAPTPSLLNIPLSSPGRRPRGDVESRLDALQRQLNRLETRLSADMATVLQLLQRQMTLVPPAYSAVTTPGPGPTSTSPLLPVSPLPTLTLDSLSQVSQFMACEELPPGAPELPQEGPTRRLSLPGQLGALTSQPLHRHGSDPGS
Outline: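 First, 1000 cells per well are seeded and cultured overnight at 37 C. Next, FluxOR II dye is loaded for 1 h at room temperature, protected from light. After 10 more minutes, stimulus is added and fluorescence is read.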

[16] = target: Cytochrome P450 3A4 (Homo sapiens) (UniProt P08684); experiment: Cytochrome P450 Family 3 Subfamily A Member 4 (CYP3A4) small molecule antagonists: luciferase reporter qHTS assay (AID 1671201)
Sequence of Cytochrome P450 3A4 (Homo sapiens) (P08684 whole entry, looked up): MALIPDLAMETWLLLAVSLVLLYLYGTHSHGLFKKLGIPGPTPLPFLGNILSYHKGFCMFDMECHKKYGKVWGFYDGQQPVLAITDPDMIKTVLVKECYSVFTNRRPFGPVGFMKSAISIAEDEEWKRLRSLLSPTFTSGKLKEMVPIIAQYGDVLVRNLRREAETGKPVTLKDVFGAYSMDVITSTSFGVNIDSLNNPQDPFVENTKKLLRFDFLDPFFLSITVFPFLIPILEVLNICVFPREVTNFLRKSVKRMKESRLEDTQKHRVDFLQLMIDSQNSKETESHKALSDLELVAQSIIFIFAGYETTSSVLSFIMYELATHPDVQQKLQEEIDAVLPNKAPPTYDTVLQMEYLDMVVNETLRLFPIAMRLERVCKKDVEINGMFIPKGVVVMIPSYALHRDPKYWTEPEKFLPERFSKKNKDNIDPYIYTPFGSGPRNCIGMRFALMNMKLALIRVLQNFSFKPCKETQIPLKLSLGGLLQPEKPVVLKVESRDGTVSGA
Outline: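 Enzyme and proluciferin substrate are mixed with test chemicals for 10 min, then NADPH regeneration system drives turnover for 1 h at room temperature. A detection reagent halts the reaction; luminescence after 20 min gives relative activity.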

[17] = target: Nuclear receptor subfamily 1 group I member 2 (Rattus norvegicus) (UniProt Q9R1A7); experiment: Rat pregnane X receptor (rPXR) activation by small molecules, qHTS assay (AID 1346983); settings: rPXR luciferase reporter cells, One-Glo luminescence, 24 h; stronger effect = higher value; note: nearly all actives have a fitted effect of over 20% in size
Outline: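 Cell-based rPXR luciferase reporter assay, 2,000 cells per well, rested 5hr at 37 C before compound addition in DMSO, then 24 hr at 37 C. One-Glo reagent was added and luminescence read after 30 min at room temperature.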

[18] = target: Nuclear receptor subfamily 1 group I member 2 (Homo sapiens) (UniProt O75469); experiment: CYP3A4 induction through human pregnane X receptor (PXR) by small molecules, qHTS assay (AID 1346984); note: nearly all actives have a fitted effect of over 40% in size
Outline: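 HepG2-derived DPX-2 line carrying PXR plus a CYP3A4-promoter luciferase reporter; cells plated 5 hr, compound-exposed 24 hr at 37C. CYP3A4 activity probed with 3uM (final) Luciferin-IPA for 3hr, then luciferase read after One-Glo.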

[19] = target: Nuclear receptor subfamily 1 group I member 2 (Homo sapiens) (UniProt O75469); experiment: Human pregnane X receptor (PXR) activation by small molecules, qHTS assay (AID 1346985); note: nearly all actives have a fitted effect of over 40% in size
Outline: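 DPX-2 cells (HepG2 co-transfected with a PXR response element and a CYP3A4-promoter luciferase construct) were seeded at 2,000 per well, rested 5 hr at 37C, then exposed to DMSO-dissolved compounds for 24 hr. Activation was read as luciferase luminescence.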

SMILES	Potency [1]	Potency [2]	Potency [3]	Potency [4]	Potency [5]	Potency [6]	Potency [7]	Potency [8]	Potency [9]	Potency [10]	Potency [11]	Potency [12]	Potency [13]	Potency [14]	Potency [15]	Potency [16]	max activation [17]	outcome [18]	Potency [19]
CCOP(=O)(O)C(N)=O	inactive	inactive	inactive	inactive	inactive	inactive	inactive	inactive	inactive	inactive	inactive	inactive	inactive	inactive	inactive	inactive			
c1ccc2c(c1)sc1ccccc12	inactive	inactive	inactive	inactive	inactive	inactive	inactive	inactive	inactive	inactive	inactive	39.9 µM (active) and inactive	inactive	3.17 µM (active) and 2.57 µM (active)		inactive	-3.19% (inactive)	inactive	inactive
FC(F)OC(F)(F)C(F)Cl (centres undefined)	inactive	inactive	inactive	inactive	inactive	inactive	inactive	inactive	inactive	inactive		inactive	inactive	35.6 µM (active)	inactive		-2.15% (inactive)	inactive	inactive
Cc1cccc(C)c1NC1=NCCCS1	inactive	inactive	inactive	inactive	inactive	inactive	inactive	inactive	inactive	inactive	11 µM (active)	inactive	inactive	inactive	inactive				
CC[N+]1(CCOC(=O)C(O)(c2ccccc2)c2ccccc2)CCCCC1	inactive	inactive	inactive	inactive	inactive	inactive	inactive	inactive	inactive	inactive	0.977 µM (active)	inactive	inactive	inactive	inactive	inactive	0.456% (inactive)	inactive	inactive
C[C@@H]1C[C@@H]([C@H](O)CC2CC(=O)NC(=O)C2)C(=O)[C@@H](C)C1	342 nM (active) and 1.22 µM (active) and 1.19 µM (active)	inactive	24.2 nM (active) and 68.6 nM (active) and 188 nM (active)	inactive	121 nM (active) and 1.72 µM (active) and 750 nM (active)														
CCOC(=O)c1cncn1C(C)c1ccccc1 (centres undefined)	inactive	inactive	inactive	inactive	inactive	26.6 µM (active)	inactive	inactive	inactive	inactive	inactive		12.3 µM (active)		inactive		0.791% (inactive)	inactive	
CCN(C(C)=O)c1cccc(-c2ccnc3c(C#N)cnn23)c1	inactive	inactive	inactive	inactive	inactive	inactive	inactive	inactive	inactive	inactive	inactive	27.5 µM (active)		inactive	inactive	inactive	-2.18% (inactive)	inactive	inactive
CCCC1CCCCN1 (centres undefined)	inactive	inactive	inactive	inactive	inactive	inactive	inactive	inactive	inactive	inactive		inactive	inactive	inactive	inactive	inactive	-2.95% (inactive)	inactive	inactive
O=C(Cc1ccccc1)c1ccccc1	inactive	inactive	inactive	inactive	inactive	61.1 µM (active)	inactive	inactive	inactive	inactive	22.4 µM (active)	11.2 µM (active)	inactive	12.6 µM (active)	inactive	inactive			
CN[C@@H](C)[C@H](O)c1ccccc1	inactive	inactive	inactive	inactive	inactive	inactive	inactive	inactive	inactive			inactive	inactive	inactive	inactive	inactive	-0.788% (inactive)	inactive	inactive
C[N+](C)(C)CCOC(=O)C(O)(c1ccccc1)c1ccccc1	inactive	inactive	inactive	inactive	inactive	inactive	inactive	inactive	inactive	inactive	15.5 µM (active)	inactive	inactive	inactive	inactive		-2.47% (inactive)	inactive	inactive
CC(C)[C@@H](C(=O)O[C@@H](C#N)c1cccc(Oc2ccccc2)c1)c1ccc(Cl)cc1	inactive	inactive	27.7 µM (active)	inactive	inactive	5.53 µM (active) and 9.69 µM (active)	inactive	inactive	inactive	inactive	32.2 µM (active) and inactive	9.07 µM (active) and 31.7 µM (active)	7.21 µM (active) and 12.6 µM (active)	inactive	inactive	inactive			
C#CC(O)(C=CCl)CC (centres undefined)	inactive	inactive	inactive	inactive	inactive	inactive	inactive	inactive	inactive	inactive	inactive	inactive	inactive	inactive	inactive	inactive			
